From the supplement of paper PMC3334620
In all, about 33,000 sequences were measured (“E-score (-0.5 to 0.5)”: median about -0.032, highest 2% from about 0.36 on). What follows is part of a selection rich in the highest values, with near analogues and random picks from the rest.

target: T1, Sko1 (UniProt Q02100); test: PBM E-score (8-mer binding enrichment) (E-score (-0.5 to 0.5)); higher = stronger / more preferred TF binding; details: protein concentration: 200 nM; construct: GST-full length
T1 sequence: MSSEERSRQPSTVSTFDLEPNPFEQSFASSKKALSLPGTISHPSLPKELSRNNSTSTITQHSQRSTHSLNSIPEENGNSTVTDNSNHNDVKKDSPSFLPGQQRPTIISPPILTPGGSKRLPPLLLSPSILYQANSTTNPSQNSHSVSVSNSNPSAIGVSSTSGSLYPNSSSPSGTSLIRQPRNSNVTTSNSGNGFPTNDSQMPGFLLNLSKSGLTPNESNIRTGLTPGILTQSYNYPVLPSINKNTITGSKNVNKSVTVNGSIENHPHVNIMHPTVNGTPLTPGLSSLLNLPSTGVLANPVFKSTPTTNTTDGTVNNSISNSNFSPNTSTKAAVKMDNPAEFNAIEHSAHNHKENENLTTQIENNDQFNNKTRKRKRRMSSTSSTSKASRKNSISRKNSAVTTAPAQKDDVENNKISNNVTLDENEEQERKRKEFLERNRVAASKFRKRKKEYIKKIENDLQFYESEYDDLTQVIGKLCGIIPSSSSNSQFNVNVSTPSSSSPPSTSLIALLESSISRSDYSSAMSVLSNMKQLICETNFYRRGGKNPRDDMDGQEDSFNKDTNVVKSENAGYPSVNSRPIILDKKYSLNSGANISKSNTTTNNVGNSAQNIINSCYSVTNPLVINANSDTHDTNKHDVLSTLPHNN
Procedure: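 Universal 'all 10-mer' protein binding microarrays (Agilent AMADID 015681) probed with GST-tagged S. cerevisiae TFs (full-length or DBD) made by in vitro transcription/translation (PURExpress), about 100-200 nM. Bound TF was detected with fluorescent anti-GST. Each ungapped 8-mer (which stands for itself and its reverse complement) is scored by the PBM enrichment score (E-score), a modified Wilcoxon-Mann-Whitney statistic from -0.5 to +0.5, computed with the Universal PBM Analysis Suite. Scale: above 0.35 generally sequence-specific binding.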

| Sequence | PBM E-score |
| --- | --- |
| TCCGAACA | -0.124 |
| ATACATCC | 0.0616 |
| AACGTAAG | 0.397 |
| GATCGTCA | 0.321 |
| GTGCTTCA | 0.0642 |
| AGCGTCAG | 0.154 |
| GCGTAAGA | 0.378 |
| GTACGGAA | -0.00063 |
| CCGTGATC | -0.255 |
| ACATTACA | 0.28 |
| GAGCGTAA | 0.218 |
| TACCATCA | -0.0837 |
| CGTCATGA | 0.471 |
| GGTAACTA | 0.0515 |
| ACGTTTAG | 0.355 |
| CCATTACC | -0.148 |
| AACGTACT | 0.37 |
| AACGTCGT | 0.247 |
| TGATGTAA | 0.434 |
| CGCGTGAC | 0.267 |
| CAATGCCG | -0.128 |
| AGATAGCC | -0.299 |

| Sequence | PBM E-score |
| --- | --- |
| ACCTTCGT | 0.0282 |
| GGTCGTGA | 0.0516 |
| AAACCTGC | -0.203 |
| CGTCACTC | 0.418 |
| ACGCGTCC | 0.0182 |
| AGGACGAC | -0.114 |
| GTCACGTA | 0.421 |
| CGGTGGAA | -0.188 |
| AATGACAG | 0.0139 |
| TAATGCAA | 0.0655 |
| AAGTATAT | 0.118 |
| AACGCAAA | 0.175 |
| CTGTCGTC | 0.21 |
| AATCTGCC | -0.0515 |
| GGTCGTCA | 0.38 |
| GTTACAAA | 0.213 |
| ACTACGTC | 0.433 |
| ACGATTCG | 0.059 |
| GTCACGGA | 0.126 |
| GTCATCAC | 0.368 |
| ACGTCCAC | 0.314 |
| ACGACGTC | 0.367 |

| Sequence | PBM E-score |
| --- | --- |
| GCGCGTCA | 0.424 |
| CCGTCATA | 0.368 |
| CGTGACCA | -0.0216 |
| CCGAGATA | 0.00305 |
| ATATGACG | 0.477 |
| GTTGCGGA | 0.0145 |
| AGTAACAG | -0.0766 |
| AGTCGTAT | 0.0845 |
| CATCATAG | 0.361 |
| GTGTGAGA | 0.0436 |
| CTGCACTC | -0.16 |
| ACGTCTAC | 0.368 |
| CGTCACAG | 0.438 |
| CTGGTACA | -0.00751 |
| CTCGTATC | 0.0593 |
| ACTGGTAT | -0.17 |
| CCTGCGAA | -0.0899 |
| TCACAACA | 0.251 |
| AGTCATAA | 0.0121 |
| CCTGTGCC | -0.224 |
| AGTCACGA | 0.103 |
| CAACCCAC | 0.011 |

| Sequence | PBM E-score |
| --- | --- |
| CTTCCCGC | -0.0138 |
| CGTAAGAG | 0.376 |
| ATAAATAC | 0.23 |
| CGATTGTC | 0.0842 |
| CTTAATGC | 0.0192 |
| AATTACTA | 0.195 |
| CCGTAGCC | -0.259 |
| CTGGATGC | -0.36 |
| ATTACATA | 0.386 |
| CTCGTCAG | 0.176 |
| ACGCCACC | 0.0629 |
| CCGTAACC | -0.0904 |
| GCCGTACC | -0.175 |
| GGCACGGA | -0.233 |
| GGTCATCA | 0.207 |
| ATAACGGA | 0.0991 |
| AAATTGAG | -0.0473 |
| CCCACTGC | -0.115 |
| AATGAGCG | 0.0936 |
| CTGCTGAC | 0.0145 |
| CATCATGG | 0.132 |
